# Experimental data as given in publication PMC5700166.
# Positions count from the first letter of the chain named.
# Columns and labels:
# Test in all cases: protein-binding microarray (PBM); PBM: ~300 nM protein, 6 mM HEPES pH 7.8, 80 mM KCl, 0.5 mM EDTA, 0.5 mM EGTA, 6% glycerol, 35 ng/ul poly-dIdC, 1% milk, 1 h, room temperature; Ap Aiptasia and Nv Nematostella (sea anemones) / Co Capsaspora / Aq Amphimedon (sponge) / Dm Drosophila / Hu human; RHD is the Rel homology domain; high values mean tight binding
# Conditions in all cases: dsDNA, one strand shown
# GST-Ap-NF-kB RHD = molecular target: T1, GST-Ap-NF-kB RHD (Exaiptasia pallida (Aiptasia), UniProt A0A913YAJ5 2-422)
# T1 sequence: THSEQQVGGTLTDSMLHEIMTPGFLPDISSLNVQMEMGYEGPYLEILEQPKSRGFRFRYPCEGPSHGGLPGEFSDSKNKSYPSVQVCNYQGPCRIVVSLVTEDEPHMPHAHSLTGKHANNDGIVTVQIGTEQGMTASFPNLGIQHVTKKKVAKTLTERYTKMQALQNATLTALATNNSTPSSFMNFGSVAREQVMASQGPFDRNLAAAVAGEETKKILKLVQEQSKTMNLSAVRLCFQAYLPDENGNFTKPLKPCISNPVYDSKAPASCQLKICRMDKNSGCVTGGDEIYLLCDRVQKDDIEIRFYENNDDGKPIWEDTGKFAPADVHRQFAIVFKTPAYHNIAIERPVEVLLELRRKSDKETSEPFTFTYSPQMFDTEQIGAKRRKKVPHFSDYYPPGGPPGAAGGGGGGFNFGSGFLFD
# [1] = molecular target: T2, GST-Nv-NF-kB (Cys allele) (Nematostella vectensis, UniProt E5G601 2-411)
# T2 sequence: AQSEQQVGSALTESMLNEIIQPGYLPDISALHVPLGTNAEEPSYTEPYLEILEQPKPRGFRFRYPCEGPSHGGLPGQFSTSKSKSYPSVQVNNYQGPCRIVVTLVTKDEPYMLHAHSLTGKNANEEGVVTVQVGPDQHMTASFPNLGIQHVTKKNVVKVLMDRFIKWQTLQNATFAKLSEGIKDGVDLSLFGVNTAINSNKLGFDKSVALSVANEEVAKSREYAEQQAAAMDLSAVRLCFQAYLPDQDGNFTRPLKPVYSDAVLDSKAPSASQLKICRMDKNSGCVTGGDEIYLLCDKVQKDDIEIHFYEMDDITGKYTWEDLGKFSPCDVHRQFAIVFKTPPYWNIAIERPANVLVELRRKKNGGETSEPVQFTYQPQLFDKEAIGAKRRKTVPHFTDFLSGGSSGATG
# [2] = molecular target: T3, GST-Nv-NF-kB (Ser allele) (Nematostella vectensis, UniProt A7UNT2 2-411)
# T3 sequence: T2 sequence with Q21R, C66S, S207N, E215Q, V217A, E225K, A268E, D399E
# GST-Co-NF-kB = molecular target: T4, GST-Co-NF-kB (Capsaspora owczarzaki, UniProt F1ARL5 200-546)
# T4 sequence: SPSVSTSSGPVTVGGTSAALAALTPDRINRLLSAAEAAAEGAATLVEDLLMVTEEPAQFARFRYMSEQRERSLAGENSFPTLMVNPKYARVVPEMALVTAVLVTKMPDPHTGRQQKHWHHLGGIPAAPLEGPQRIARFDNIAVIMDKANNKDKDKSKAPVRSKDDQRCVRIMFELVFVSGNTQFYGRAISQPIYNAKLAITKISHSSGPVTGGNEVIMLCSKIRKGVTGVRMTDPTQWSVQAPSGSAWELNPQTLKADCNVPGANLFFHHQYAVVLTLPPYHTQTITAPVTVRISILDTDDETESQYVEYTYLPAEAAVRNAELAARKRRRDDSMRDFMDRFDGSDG
# GST-Dm-Relish = molecular target: T5, GST-Dm-Relish (Drosophila melanogaster, UniProt Q94527 99-473)
# T5 sequence: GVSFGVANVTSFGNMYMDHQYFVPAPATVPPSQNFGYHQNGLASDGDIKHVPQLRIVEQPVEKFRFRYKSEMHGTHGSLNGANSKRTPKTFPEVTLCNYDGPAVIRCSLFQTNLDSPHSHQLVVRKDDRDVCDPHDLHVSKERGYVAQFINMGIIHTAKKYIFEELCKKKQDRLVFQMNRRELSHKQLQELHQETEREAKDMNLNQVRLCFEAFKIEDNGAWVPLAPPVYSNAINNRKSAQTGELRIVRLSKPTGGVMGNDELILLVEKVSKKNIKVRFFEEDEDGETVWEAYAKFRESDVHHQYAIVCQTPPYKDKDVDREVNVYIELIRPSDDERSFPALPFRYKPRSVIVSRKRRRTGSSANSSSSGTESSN
# GST-Aq-NF-kB = molecular target: T6, GST-Aq-NF-kB (Amphimedon queenslandica, UniProt A9Y5G7 2-389)
# T6 sequence: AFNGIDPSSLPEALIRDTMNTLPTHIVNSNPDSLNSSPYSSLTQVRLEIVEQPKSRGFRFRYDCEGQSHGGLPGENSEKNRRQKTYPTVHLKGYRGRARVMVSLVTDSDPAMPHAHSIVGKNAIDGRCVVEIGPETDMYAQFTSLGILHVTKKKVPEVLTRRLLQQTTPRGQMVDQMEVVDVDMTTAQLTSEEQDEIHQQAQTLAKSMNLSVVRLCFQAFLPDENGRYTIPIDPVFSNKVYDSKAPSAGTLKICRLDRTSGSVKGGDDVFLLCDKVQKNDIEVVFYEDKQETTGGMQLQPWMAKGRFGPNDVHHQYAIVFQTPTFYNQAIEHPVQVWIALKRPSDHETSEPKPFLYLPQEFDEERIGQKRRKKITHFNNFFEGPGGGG
# GST-Hu-p50 = GST-Hu-p50 (Homo sapiens, UniProt P19838 7-356)
# Chain of GST-Hu-p50 (P19838 7-356): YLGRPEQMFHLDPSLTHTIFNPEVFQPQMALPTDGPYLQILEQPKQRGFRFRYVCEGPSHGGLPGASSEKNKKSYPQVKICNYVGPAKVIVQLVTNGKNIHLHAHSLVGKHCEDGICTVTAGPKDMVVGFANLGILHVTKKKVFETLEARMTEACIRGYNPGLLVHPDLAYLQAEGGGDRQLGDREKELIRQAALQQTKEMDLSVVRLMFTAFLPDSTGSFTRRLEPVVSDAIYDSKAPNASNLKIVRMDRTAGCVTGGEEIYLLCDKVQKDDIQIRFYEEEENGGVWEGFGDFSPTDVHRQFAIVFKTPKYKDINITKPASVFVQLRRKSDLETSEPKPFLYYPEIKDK
Sequence,binding signal (GST-Ap-NF-kB RHD) [z-score],binding signal [1] [z-score],binding signal [2] [z-score],binding signal (GST-Co-NF-kB) [z-score],binding signal (GST-Dm-Relish) [z-score],binding signal (GST-Aq-NF-kB) [z-score],binding signal (GST-Hu-p50) [z-score]
CCGATTAACATCAGATAATCCCCTGATGTTAATCGGGTCTTGATTCGCTTGACGCTGCTG,8.1,8.93,9.43,4.09,6.59,7.45,6.48
CCGATTAACATCAAAAAATCCCATGATGTTAATCGGGTCTTGATTCGCTTGACGCTGCTG,4.84,5.22,4.17,2.05,8.41,5.43,4.75
CCGATTAACATCAGGGAGTCCCCTGATGTTAATCGGGTCTTGATTCGCTTGACGCTGCTG,10.9,8.88,7.04,4.05,10.7,9.35,6.52
CCGATTAACATCAGAAAGTCCCCTGATGTTAATCGGGTCTTGATTCGCTTGACGCTGCTG,8.98,9.38,8.58,3.84,9.11,7.8,7.42
CCGATTAACATCACGGGTTCCCCTGATGTTAATCGGGTCTTGATTCGCTTGACGCTGCTG,7.55,5.61,6.62,5.5,7.65,4.79,4.64
CCGATTAACATCACAAGTTTCCCTGATGTTAATCGGGTCTTGATTCGCTTGACGCTGCTG,4.14,5.33,5.84,4.92,2.52,5.24,4.17
CCGATTAACATCAGTAAATCCCATGATGTTAATCGGGTCTTGATTCGCTTGACGCTGCTG,1.49,1.09,1.18,1.48,7.4,2.3,1.94
CCGATTAACATCAGAAACTCCCCTGATGTTAATCGGGTCTTGATTCGCTTGACGCTGCTG,8.69,7.68,7.84,5.37,7.08,7.47,6.42
CCGATTAACATCAGAATTCCCGATGATGTTAATCGGGTCTTGATTCGCTTGACGCTGCTG,3.78,4.69,4.3,3.92,2.59,3.28,3.21
CCGATTAACATCACGAAATCCCCTGATGTTAATCGGGTCTTGATTCGCTTGACGCTGCTG,8.93,9.59,11.6,4,8.34,6.39,7.74
CCGATTAACATCAGGGGCTTTTATGATGTTAATCGGGTCTTGATTCGCTTGACGCTGCTG,6.92,9.51,7.11,1.53,7.16,7.6,6.51
